# Hit rate of the full screen: of about 360,000 compounds, about 16,000 (4.4%) were called active. About 9% were inconclusive and are not listed. The call rests on the fitted dose curve; in most records, active means well fitted inhibition curve with a large enough effect; inconclusive means small, poorly fitted or top-dose-only effect; inactive means no such curve, though single readings can be large or run the other way. Only a selection was taken, and actives are over-represented in it overall.
# Biological target: Bromodomain adjacent to zinc finger domain protein 2B (Homo sapiens) (UniProt Q9UIF8)
# Sequence (Q9UIF8 whole entry, looked up, the tested form may be a part): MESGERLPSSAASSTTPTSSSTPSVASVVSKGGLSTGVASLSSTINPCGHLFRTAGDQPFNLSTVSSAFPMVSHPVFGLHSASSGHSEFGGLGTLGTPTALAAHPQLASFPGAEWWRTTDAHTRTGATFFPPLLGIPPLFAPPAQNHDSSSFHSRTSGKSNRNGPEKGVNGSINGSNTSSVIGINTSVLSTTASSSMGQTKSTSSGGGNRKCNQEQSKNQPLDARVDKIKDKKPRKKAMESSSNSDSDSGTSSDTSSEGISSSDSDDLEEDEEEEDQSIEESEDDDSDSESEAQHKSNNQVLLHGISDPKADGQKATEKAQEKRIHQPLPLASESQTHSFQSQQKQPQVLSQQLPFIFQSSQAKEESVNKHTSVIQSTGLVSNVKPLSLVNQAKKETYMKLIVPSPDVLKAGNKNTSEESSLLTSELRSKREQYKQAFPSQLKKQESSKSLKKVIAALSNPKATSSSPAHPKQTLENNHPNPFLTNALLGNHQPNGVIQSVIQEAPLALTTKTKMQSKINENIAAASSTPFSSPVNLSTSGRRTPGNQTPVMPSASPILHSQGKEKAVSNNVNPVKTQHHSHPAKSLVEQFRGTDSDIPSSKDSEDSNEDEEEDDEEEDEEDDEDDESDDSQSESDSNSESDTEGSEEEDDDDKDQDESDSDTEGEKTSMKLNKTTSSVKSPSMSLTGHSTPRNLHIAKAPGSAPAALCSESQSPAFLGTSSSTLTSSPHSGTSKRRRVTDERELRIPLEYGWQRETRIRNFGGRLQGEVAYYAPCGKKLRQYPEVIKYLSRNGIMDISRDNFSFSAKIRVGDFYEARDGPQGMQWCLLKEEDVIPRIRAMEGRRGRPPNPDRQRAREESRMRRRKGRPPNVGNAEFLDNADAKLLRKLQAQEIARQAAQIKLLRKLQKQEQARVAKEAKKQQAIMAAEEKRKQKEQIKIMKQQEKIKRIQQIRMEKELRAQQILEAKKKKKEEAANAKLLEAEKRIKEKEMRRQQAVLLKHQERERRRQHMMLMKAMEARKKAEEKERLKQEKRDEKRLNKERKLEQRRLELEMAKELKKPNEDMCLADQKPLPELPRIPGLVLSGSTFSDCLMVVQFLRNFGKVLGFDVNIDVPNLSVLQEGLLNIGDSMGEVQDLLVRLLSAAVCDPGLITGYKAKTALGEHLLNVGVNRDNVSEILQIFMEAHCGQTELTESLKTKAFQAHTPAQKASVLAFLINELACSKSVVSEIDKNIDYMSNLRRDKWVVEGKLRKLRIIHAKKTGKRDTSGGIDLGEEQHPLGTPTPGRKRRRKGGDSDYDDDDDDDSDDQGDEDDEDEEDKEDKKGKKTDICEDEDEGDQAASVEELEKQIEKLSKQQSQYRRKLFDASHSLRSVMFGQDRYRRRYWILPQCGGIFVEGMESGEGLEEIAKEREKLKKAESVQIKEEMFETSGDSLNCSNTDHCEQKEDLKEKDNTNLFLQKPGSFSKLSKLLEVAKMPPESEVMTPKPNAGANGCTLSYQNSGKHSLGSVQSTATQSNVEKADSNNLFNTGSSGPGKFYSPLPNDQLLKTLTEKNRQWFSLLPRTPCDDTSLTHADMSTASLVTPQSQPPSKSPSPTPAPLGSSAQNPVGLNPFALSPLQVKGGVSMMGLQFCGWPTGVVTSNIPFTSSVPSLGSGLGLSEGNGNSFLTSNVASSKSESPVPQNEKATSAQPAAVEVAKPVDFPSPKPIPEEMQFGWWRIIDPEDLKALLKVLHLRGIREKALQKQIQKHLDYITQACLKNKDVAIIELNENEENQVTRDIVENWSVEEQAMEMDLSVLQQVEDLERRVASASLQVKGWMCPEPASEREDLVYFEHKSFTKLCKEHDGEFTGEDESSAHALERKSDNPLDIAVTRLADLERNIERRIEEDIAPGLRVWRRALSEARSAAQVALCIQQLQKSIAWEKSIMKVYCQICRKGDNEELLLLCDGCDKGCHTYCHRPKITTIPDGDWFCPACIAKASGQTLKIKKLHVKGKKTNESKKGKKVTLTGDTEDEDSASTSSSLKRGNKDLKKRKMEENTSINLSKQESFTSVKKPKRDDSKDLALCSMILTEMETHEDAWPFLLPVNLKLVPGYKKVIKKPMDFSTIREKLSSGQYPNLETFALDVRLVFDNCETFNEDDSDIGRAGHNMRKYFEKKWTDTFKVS
# Assay: qHTS Assay for Inhibitors of BAZ2B; further: nearly all actives have a fitted effect of over 60% in size
# Conditions: AlphaScreen BAZ2B-H3K14Ac peptide displacement; series mostly up to 114 µM; activity change, negative = inhibition: at the top concentration
# Method in brief: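 Multi-concentration screen (max 110 uM) measuring displacement of acetylated histone H3 peptide from BAZ2B by AlphaScreen, using 50 nM protein, 50 nM peptide and 10 ug/mL streptavidin donor plus Ni-chelate acceptor beads.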
# On the % scale 0 is the no-effect control and ±100 the full control effect; potency means the concentration at half of the fitted maximal effect.
SMILES,"activity change, negative = inhibition",Potency
CC(C)c1ccc(C(=O)NCCCc2ccccc2)cc1,20% (inactive),–
O=C(NCCN1C(=O)S/C(=C\c2cccnc2)C1=O)c1cccc(OC(F)F)c1,4.16% (inactive),–
Cc1cccc(-n2ncc(C(=O)N3CCN(c4ccc(Cl)cc4)CC3)c2C2CCN(C(=O)OC(C)(C)C)CC2)c1,-17.4% [at 57.1 µM] (inactive),–
COc1cc(C(=O)NCC(c2ccc(Cl)cc2)N2CCOCC2)cc(OC)c1OC (centres undefined),-32.1% (inactive),–
CC1CN(CCOc2ccccc2[N+](=O)[O-])CC(C)O1 (centres undefined),–,25.1 µM (active)
O=[N+]([O-])c1cc(C(F)(F)F)ccc1NCCc1ccncc1,-9.78% (inactive),–
COc1cccc(Cn2c(SCc3ccc(C(=O)N4CCCCC4)cc3)nc3ccncc32)c1,-11.2% (inactive),–
COc1cc(Nc2nc(-c3ccc(OC)c(OC)c3)nc3ccccc23)cc(OC)c1,-14.7% (inactive),–
O=C(N/N=C/c1ccccn1)C12CC3CC(CC(C3)C1)C2,4.49% (inactive),–
COc1ccc(-c2onc(C)c2C)cc1S(=O)(=O)NCC1CCN(Cc2cccc(F)c2)CC1,-27.4% (inactive),–
Cc1ccccc1CN1CCC(CNC(=O)c2cc3ccc4cccnc4c3[nH]2)CC1,15.2% [at 57.1 µM] (inactive),–
CCc1nnc(SCc2nc(-c3cccc(C)c3)oc2C)c2cc3sc(C)cc3n12,-3.25% (inactive),–
COc1ccc2oc(=N)c(C(=O)Nc3ccc(Br)cc3)cc2c1,-3.61% (inactive),–
COc1ccc(Cn2c(=O)n(-c3ccccc3C)c(=O)c3c4c(sc32)CN(C(C)=O)CC4)cc1,-6.59% (inactive),–
Cc1cccc(CSc2nc3ccncc3n2Cc2ccc(C(=O)O)cc2)c1,-4.88% (inactive),–
COc1ccccc1-c1cc(C(F)(F)F)nc(S(=O)(=O)CCCC(=O)Nc2ccc(F)cc2F)n1,-21.3% (inactive),–
COc1ccc(N=C(C)c2sc3ccccc3c2O)cc1,-14.3% (inactive),–
Cc1ccc(C)c(N2CCN(S(=O)(=O)c3ccc4c(c3)C(C(C)C)C(=O)N4)CC2)c1 (centres undefined),-11.9% [at 57.1 µM] (inactive),–
COc1ccc2ccccc2c1CNCc1ccccn1,–,79.4 µM (active)
COC(=O)c1ccc(-c2c(-c3ccccc3)ncc3cc(OC)c(OC)cc23)cc1,–,56.2 µM (active)
Cc1ccc(S(=O)(=O)C(C#N)c2nc3ccccc3nc2N2CCCC2)cc1C (centres undefined),–,79.4 µM (active)
CCOc1ccc2nc(N3CCCC(C(=O)Nc4cc(C)ccc4C)C3)sc2c1 (centres undefined),-6.74% (inactive),–
Cn1c(=O)n(Cc2c(F)cccc2Cl)c(=O)c2c1nc1n2CCN1c1ccc(F)cc1,-0.264% (inactive),–
CN(Cc1ccccc1)C(=O)CCS(=O)(=O)c1cc(Br)cc2c1N(C(=O)C1CC1)CC2,-8.26% (inactive),–
CCN1C(=O)c2ccccc2Sc2ccc(NC(=O)Cc3ccc(OC)cc3)cc21,-3.41% (inactive),–
CCCN1CCc2nc(N3CCN(C)CC3)ncc2C1,3.12% (inactive),–

SMILES,"activity change, negative = inhibition",Potency
CN(C)CCCN(C(=O)c1ccc(S(=O)(=O)N2CCCc3ccccc32)cc1)c1nc2ccc(F)cc2s1,–,28.2 µM (active)
O=C1CC(c2nnc(Cc3ccc(Cl)cc3)o2)CN1c1ccccc1 (centres undefined),-3.8% (inactive),–
COc1ccc(C(=O)NNc2cc(C)nc(NNC(=O)c3ccc(OC)cc3)n2)cc1,17.5% (inactive),–
O=C(CCN1C(=O)/C(=C/c2cccs2)SC1=S)NNC(=O)c1cccc(O)c1,-6.89% (inactive),–
Cc1cc2nn(-c3ccc(Cl)cc3)nc2cc1NC(=O)C(C)C,0.62% (inactive),–
COc1cccc(-c2n[nH]c3c2C(c2cccc(O)c2)N(C)C3=O)c1 (centres undefined),-16% (inactive),–
COc1ccc(C)cc1NC(=O)CCc1c(C)nn(-c2ccc(N3CCOCC3)nn2)c1C,-14.2% (inactive),–
Cc1cccc(C)c1-n1ncc(C(=O)NCCCN2CCCCC2)c1C1CCN(C(=O)OC(C)(C)C)CC1,3.65% [at 57.1 µM] (inactive),–
CSc1ccc(CCNC(=O)c2cc(C)nc3c2c(C)nn3-c2cccc(F)c2)cc1,17.5% [at 57.1 µM] (inactive),–
COc1cc(C(=O)Nc2ccc(OCc3cc(=O)n4ccc(C)cc4n3)cc2)cc(OC)c1OC,-3.88% (inactive),–
COc1cc(OC)cc(C(=O)NC(=S)N2CCN(c3ccc(C(F)(F)F)cc3[N+](=O)[O-])CC2)c1,62.3% (inactive),–
Nc1ccc2nc3c(=O)[nH]c(=S)[nH]c3nc2c1,–,31.6 µM (active)
CCCn1ccc2c(OCC(=O)NCc3ccc(F)cc3)cccc2c1=O,2.51% (inactive),–
O=C(COc1ccccc1Cl)Nc1ccc2nc(SCC(=O)N3CCCC3)sc2c1,-8.22% (inactive),–
Cc1cc(C)nc(N/N=C/c2c(C)oc3ccccc23)n1,-14.9% (inactive),–
COc1ccccc1N1CCN(C(CNC(=O)C(=O)NCc2ccc(C)cc2)c2cccnc2)CC1 (centres undefined),-3.79% (inactive),–
Cc1cc(C)c(NC(=O)Cn2c(SCC(=O)NCc3ccccc3)nc3ccccc32)c(C)c1,-19.9% (inactive),–
CCOCCCNC(=O)c1ccc2nc(CCc3ccccc3)oc2c1,-0.408% (inactive),–
COc1ccc(/C=C/c2noc(-c3ccccc3O)n2)cc1OC,4.53% (inactive),–
CCc1cccc(NC(=O)CN(c2ccc(C)c(C)c2)S(=O)(=O)c2ccsc2C(=O)OC)c1,-6.76% (inactive),–
CC1=C(C(=O)OCc2ccc(C)cc2)C(c2c(Cl)cccc2Cl)CC(=O)N1 (centres undefined),-0.666% (inactive),–
COc1cc(OC)cc(C(=O)Nc2cc3nn(-c4ccccc4)nc3cc2Cl)c1,-6.64% (inactive),–
COc1cc(/C=C2/SC(=S)N(Cc3ccccc3)C2=O)cc(OC)c1O,–,12.6 µM (active)
COC(=O)c1cc2occc2n1Cc1nc(-c2ccc(C)cc2)oc1C,-13.3% (inactive),–
O=C(CNC(=O)c1ccc(F)cc1)c1ccccc1,11.6% (inactive),–
O=C(N/N=C/c1ccccn1)c1cccnc1,–,28.2 µM (active)

SMILES,"activity change, negative = inhibition",Potency
COc1cccc(C(=O)Nc2ccc3nc4n(c(=O)c3c2)CCCCC4)c1,-12.9% (inactive),–
CCOc1cc(C(=O)Nc2nnc3n2CCS3)cc(OCC)c1OCC,13.3% (inactive),–
CCOc1cc(/C=C2\SC(N3CCCCC3)=NC2=O)ccc1O,4.95% (inactive),–
O=C(NCCCn1ccnc1)c1cc2c(s1)CCCC2,–,56.2 µM (active)
COc1ccc(C2C(C(C)=O)=C(O)C(=O)N2Cc2cccnc2)cc1 (centres undefined),-37.3% (inactive),–
CCC(CC)c1nnc(NC(=O)C2=COCCO2)s1,4.03% (inactive),–
COc1ccc(NC(=O)CN(C)C(=O)c2cc(-c3ccc(C)o3)nc3ccccc23)cc1,-4.4% (inactive),–
COc1ccc(NCc2nnc(SCc3ccccc3)n2-c2ccc(OC)cc2)cc1,–,50.1 µM (active)
CC(C)Cn1c(C2CC(=O)N(c3ccccc3Cl)C2)nc2ccccc21 (centres undefined),-8.15% (inactive),–
Cc1cc(C)c(C2C3=C(Nc4c2c(C)nn4-c2ccccn2)c2ccccc2C3=O)c(C)c1 (centres undefined),–,10 µM (active)
Cn1cccc1/C=C1\SC(=S)N(NC(=O)c2ccc(Cl)cc2)C1=O,–,12.6 µM (active)
COc1ccc(OC)c(NC(=O)CN(C)CCOc2ccc(Br)cc2)c1,-0.9% (inactive),–
O=C(CC(=O)N/N=C\c1ccc(F)cc1)NCCc1ccccc1,5.67% (inactive),–
Cc1cccc(N2CCN(C(=O)c3cnc(N4CCCC4)nc3C)CC2)c1C,-13.1% (inactive),–
COc1ccc(NC(=O)COCc2cc(-c3ccco3)on2)cc1,4.22% (inactive),–
COc1ccccc1CNC(=O)c1ccccc1NC(=O)c1nsc2ccccc12,-2.42% (inactive),–
Cc1ccccc1Nc1c(-c2ccccc2)nc2ncccn12,-5.09% (inactive),–
Oc1ccc(N=Nc2nccs2)c(O)c1,–,25.1 µM (active)
O=C(CN1C(=O)S/C(=C\c2ccccc2Cl)C1=O)NC1C=CS(=O)(=O)C1 (centres undefined),-14.2% (inactive),–
CCOc1ccc(N(C)Cc2cc(=O)oc3ccc(OC)cc23)cc1,–,22.4 µM (active)
O=[N+]([O-])c1cc(Br)c(O)c(/C=N/Nc2nc3ccccc3s2)c1,–,35.5 µM (active)
CCCCN(CC)CCCNC(=O)Cn1ncc2c([nH]c3ccc(C)cc32)c1=O,2.67% [at 57.1 µM] (inactive),–
COc1ccc(OCCn2cc(C(=O)C3CCCCC3)c3ccccc32)cc1,15.3% [at 57.1 µM] (inactive),–
COC(=O)c1c(NC(=O)C(C)Oc2ccc(Cl)c(C)c2)sc(C)c1C (centres undefined),59.2% (inactive),–
Cc1c(C(=O)Nc2cccc(Cl)c2)oc2ccc(S(=O)(=O)N3CCOCC3)cc12,4.68% (inactive),–
Cc1[nH]c2ccccc2c1C(c1ccccc1)c1cccs1 (centres undefined),1.62% (inactive),–

SMILES,"activity change, negative = inhibition",Potency
CCOC(=O)c1ccc[n+](CC(=O)Nc2ccccc2OC(F)F)c1,-1.09% (inactive),–
COc1ccc(N2CCN(Cc3nnc(-c4ccccc4)o3)CC2)cc1,-35.9% (inactive),–
CCc1ccccc1NC(=O)c1sc2nc3c(cc2c1N)CN(Cc1ccccc1)CC3,-6.05% (inactive),–
Cn1c(SCc2ccc(F)cc2)nnc1-c1ccncc1,5.73% (inactive),–
COc1ccc(S(=O)(=O)NCC(c2ccc(C)cc2)N2CCN(C)CC2)cc1OC (centres undefined),29.4% (inactive),–
COc1ccc(Cl)cc1S(=O)(=O)N1CCN(CC(=O)C(C)(C)C)CC1,10.4% (inactive),–
N#Cc1ccc(Oc2cc(C(F)(F)F)nc(-c3ccccn3)n2)cc1,-6.1% (inactive),–
COc1cc(/C=C2\C(=N)N3N=C(CC(=O)N4CCOCC4)SC3=NC2=O)cc(OC)c1OC,-26.7% (inactive),–
CCOc1ccc(NC(=O)c2c(NCc3cccc(OC)c3OC)sc3c2CCC3)cc1,-1.31% (inactive),–
COc1ccc(NC(=O)Cn2c(=O)n(CCC(C)C)c(=O)c3cccnc32)cc1Cl,-0.608% (inactive),–
CCCOc1ccc(/C(O)=C2/C(=O)C(=O)N(CCN(C)C)C2c2ccc(OC)c(OC)c2)cc1 (centres undefined),–,79.4 µM (active)
Cc1ccc(C2c3[nH]c4ccccc4c3CCN2C(=O)c2cccc(C)c2)cc1 (centres undefined),-1.99% (inactive),–
COc1ccc(C)cc1NC(=O)NCc1ccccn1,-14.3% (inactive),–
Cc1ccc(C)c(CN2C(=O)c3ccccc3S(=O)c3ccc(C(=O)N4CCOCC4)cc32)c1 (centres undefined),-12.7% (inactive),–
Cc1ccc(CCNC(=O)c2ccc3c(c2)N(Cc2cc(C)ccc2C)C(=O)c2ccccc2S3=O)cc1 (centres undefined),-17.4% (inactive),–
Cc1ccc(CN(C(=O)COc2ccc(Cl)cc2C)C2CCS(=O)(=O)C2)o1 (centres undefined),-27.3% (inactive),–
CCN(CC)C(=O)CSc1nc2cc3c(cc2c(=O)n1CCCC(=O)NCc1ccc2c(c1)OCO2)OCO3,-18.3% (inactive),–
CCc1ccc(NC(=O)c2sc3nc4c(cc3c2N)CN(CC)CC4)cc1,–,35.5 µM (active)
CCS(=O)(=O)C1=NSC2=NC(=O)/C(=C\c3ccc(OS(=O)(=O)c4ccccc4)cc3)C(=N)N21,–,56.2 µM (active)
CC(C)(C)c1ccc(OCC(=O)N2CCC(c3nc4ccccc4s3)CC2)cc1,-19.1% (inactive),–
CCOc1ccc(N2CC(C)Cn3c2nc2c3c(=O)n(Cc3c(F)cccc3Cl)c(=O)n2C)cc1 (centres undefined),-1.59% (inactive),–
O=c1cc(CSc2ncn[nH]2)[nH]c2ccc(F)cc12,5.18% (inactive),–
c1ccc2c(C[n+]3csc4ccccc43)cccc2c1,–,56.2 µM (active)
O=C(CCCCn1c(=O)c2ccccc2n(CC(=O)Nc2cccc(C(F)(F)F)c2)c1=O)NCc1ccc2c(c1)OCO2,1.18% (inactive),–
CC(=O)c1c(C)[nH]c(=S)c(C#N)c1-c1ccc(F)cc1,–,79.4 µM (active)
CCOc1ccc(C(NC(=O)c2cc(OC)c(OC)c(OC)c2)c2cc(Cl)c3cccnc3c2O)cc1 (centres undefined),4.51% (inactive),–

# Reference: PubChem BioAssay AID504333 (National Center for Advancing Translational Sciences (NCATS), 2011)
